Experimental data published in publication PMC4336329 (PLoS ONE, 2015).
The whole screen tested about 310,000 compounds, of which about 14,000 (4.5%) showed an effect of 50% or more. Effects have a minus sign here. This excerpt belongs to a sample that is enriched for strong results.

What follows are molecules tested against human ether-à-go-go-related gene (hERG) potassium channel (human, UniProt Q12809) (assay: primary screen, population patch clamp on CHO cells stably expressing hERG; higher = less effect of the substance).
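Further: peak tail current of the secondary pulse compared with the same well before compound.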

human ether-à-go-go-related gene (hERG) potassium channel, sequence (Q12809 whole entry, looked up): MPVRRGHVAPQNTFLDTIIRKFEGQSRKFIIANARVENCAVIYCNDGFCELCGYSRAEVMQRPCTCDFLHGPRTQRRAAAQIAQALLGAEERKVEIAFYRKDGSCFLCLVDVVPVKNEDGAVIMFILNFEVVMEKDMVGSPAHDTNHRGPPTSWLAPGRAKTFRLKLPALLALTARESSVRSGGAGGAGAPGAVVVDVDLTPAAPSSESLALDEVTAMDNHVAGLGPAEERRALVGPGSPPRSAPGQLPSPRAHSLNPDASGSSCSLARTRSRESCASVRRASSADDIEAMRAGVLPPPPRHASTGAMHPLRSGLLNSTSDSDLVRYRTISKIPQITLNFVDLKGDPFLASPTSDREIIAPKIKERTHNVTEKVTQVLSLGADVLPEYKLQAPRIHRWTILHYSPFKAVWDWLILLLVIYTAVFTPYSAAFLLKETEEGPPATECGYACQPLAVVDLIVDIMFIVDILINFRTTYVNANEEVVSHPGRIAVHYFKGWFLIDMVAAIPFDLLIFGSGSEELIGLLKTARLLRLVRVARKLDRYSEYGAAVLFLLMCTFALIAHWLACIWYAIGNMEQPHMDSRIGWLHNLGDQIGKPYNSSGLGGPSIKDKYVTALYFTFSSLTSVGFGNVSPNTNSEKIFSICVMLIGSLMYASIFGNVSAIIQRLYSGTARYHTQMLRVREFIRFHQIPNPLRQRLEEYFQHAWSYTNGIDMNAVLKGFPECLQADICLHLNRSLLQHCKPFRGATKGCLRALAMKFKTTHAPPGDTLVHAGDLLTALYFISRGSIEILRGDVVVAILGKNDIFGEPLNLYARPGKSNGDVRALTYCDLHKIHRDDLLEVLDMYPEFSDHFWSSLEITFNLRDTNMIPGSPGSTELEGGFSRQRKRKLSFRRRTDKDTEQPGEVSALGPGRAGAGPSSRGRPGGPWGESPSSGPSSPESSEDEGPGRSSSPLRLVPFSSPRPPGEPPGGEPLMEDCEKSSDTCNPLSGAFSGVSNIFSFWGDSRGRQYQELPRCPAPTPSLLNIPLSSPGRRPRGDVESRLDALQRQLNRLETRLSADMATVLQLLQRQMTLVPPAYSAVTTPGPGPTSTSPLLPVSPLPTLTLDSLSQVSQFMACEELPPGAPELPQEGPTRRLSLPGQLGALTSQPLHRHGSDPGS

Going from `CCCCNC(=O)CN1C(=O)COc2ccc(S(=O)(=O)N3CCCCCC3)cc21` to `O=S(=O)(Nc1ccc(S(=O)(=O)N2CCCC2)cc1)c1ccccc1Br`, the “hERG current change (%, negative = inhibition) at 10uM” value rises from -1.25% to 3.27%.

Compared with `O=C(CSc1nc(=O)n2ccccc2n1)NCCc1ccccc1`, `Cn1c(SCC(=O)NCCc2ccccc2)nnc1-c1ccco1` is lower in “hERG current change (%, negative = inhibition) at 10uM” value: -1.36% for the first, -4.63% for the second.

First: Cc1ccc2nc(CSc3nnc(Cc4cccs4)n3C3CCCCC3)cc(=O)n2c1
Second: O=C(CSc1nnc(-c2cccs2)n1C1CC1)NCC1CCCO1 (stereo not drawn)
The “hERG current change (%, negative = inhibition) at 10uM” value of the first is lower: -15.6% for the first, -0.536% for the second.

Compared with `COc1cccc(C(=O)N/N=C/c2ccc(OC)c(COc3ccccc3C(N)=O)c2)c1`, `COc1ccc(CNC(=O)c2cccc(-c3ccc(C)c4ccccc34)n2)cc1` is lower in “hERG current change (%, negative = inhibition) at 10uM” value: -2.25% for the first, -24% for the second.

First: N#Cc1cc(Oc2ccc(Cl)cc2)c(N2CCOCC2)cc1C#N
Second: COc1cccc(CC2(CO)CCCN(CC3=Cc4cc(Cl)ccc4OC3)C2)c1 (stereo not drawn)
The “hERG current change (%, negative = inhibition) at 10uM” value of the first is higher: -1.79% for the first, -7.49% for the second.

First: O=C(CSc1nnc(-c2ccco2)n1-c1ccccc1)NCc1ccco1
Second: Cc1cccc(-n2c(SCC(=O)NCc3ccco3)nnc2-c2ccco2)c1
The “hERG current change (%, negative = inhibition) at 10uM” value of the first is higher: -67.8% for the first, -75.7% for the second.

Going from `O=C(CSc1nnc(-c2ccco2)n1-c1ccccc1)NCCc1ccccc1` to `CN(Cc1ccccc1)C(=O)CSc1nnc(-c2ccco2)n1-c1ccccc1`, the “hERG current change (%, negative = inhibition) at 10uM” value falls from -69.4% to -80.2%.

Compared with `Cc1cccc(-n2c(SCC(N)=O)nnc2-c2ccco2)c1`, `CNC(=O)CSc1nnc(-c2ccco2)n1-c1cccc(C)c1` is lower in “hERG current change (%, negative = inhibition) at 10uM” value: -1.07% for the first, -4.75% for the second.

First: NC(=O)CSc1nnc(-c2ccco2)n1-c1ccccc1
Second: CC(=O)CSc1nnc(-c2ccco2)n1-c1ccccc1
The “hERG current change (%, negative = inhibition) at 10uM” value of the first is higher: 16.1% for the first, -11.7% for the second.

First: Cc1nnc(SCC(=O)NCc2ccco2)n1-c1ccccc1
Second: O=C(CSc1nnc(-c2cccs2)n1-c1ccccc1)NCc1ccco1
The “hERG current change (%, negative = inhibition) at 10uM” value of the first is higher: 26.1% for the first, -73% for the second.

Going from `O=C(O)CCCCCNC(=O)CSc1nnc(-c2ccco2)n1-c1ccccc1` to `O=C(CSc1nnc(-c2ccccc2)n1-c1ccccc1)NCc1ccco1`, the “hERG current change (%, negative = inhibition) at 10uM” value falls from 11.9% to 1.47%.

Going from `O=C(N1CCCCC1)N1CCN(S(=O)(=O)c2ccccc2)CC1` to `O=C(c1ccccc1)N1CCN(C2c3cccc4cccc(c34)C2NS(=O)(=O)c2ccccc2)CC1` (stereo not drawn), the “hERG current change (%, negative = inhibition) at 10uM” value falls from 10.4% to -21.9%.

Going from `Nc1cc(-c2ccc(Cl)cc2)nn1S(=O)(=O)c1ccc(Cl)cc1` to `COc1ccc(-c2ccc(NS(=O)(=O)c3cc([N+](=O)[O-])ccc3C)cc2)nn1`, the “hERG current change (%, negative = inhibition) at 10uM” value falls from 19.1% to -25.5%.

Compared with `CC(=O)Nc1ccc(OCc2cnc(Cl)s2)cc1`, `CN(CC(=O)Nc1ccc(Cl)cc1)S(=O)(=O)c1ccc2c(c1)n(C)c(=O)c(=O)n2C` is higher in “hERG current change (%, negative = inhibition) at 10uM” value: 11.3% for the first, 16.3% for the second.

Going from `CCN(C(=O)COC(=O)c1c(C)nsc1NC)c1ccccc1` to `CCC(=NCc1ccccc1)C1=C(O)C(C(=O)OC)C(C)(C)CC1=O` (stereo not drawn), the “hERG current change (%, negative = inhibition) at 10uM” value falls from -11.9% to -17%.

First: Cc1onc(-c2ccccc2)c1C(=O)NNC(=S)NC(=O)/C=C/c1ccccc1
Second: O=C(CSc1nnc(-c2cccs2)n1-c1ccccc1)NCC1CCCO1 (stereo not drawn)
The “hERG current change (%, negative = inhibition) at 10uM” value of the first is higher: 16.2% for the first, -74.1% for the second.

First: C[C@@H]1CC=C[C@H]2[C@H]1C(=O)N(Cc1ccccc1)[C@H]2c1ccc(-c2ccc(F)cc2)cc1F
Second: CN(/N=C/c1c[nH]c2ccccc12)c1cnn(-c2ccc(F)c(Cl)c2)c(=O)c1Cl
The “hERG current change (%, negative = inhibition) at 10uM” value of the first is higher: -0.198% for the first, -5.66% for the second.

First: Cc1cc(C)nc(SCc2nnc(SCC(=O)NCc3ccco3)n2-c2ccccc2)n1
Second: CCn1c(SCC(=O)NCc2ccco2)nnc1-c1cccs1
The “hERG current change (%, negative = inhibition) at 10uM” value of the first is lower: -14.5% for the first, -8.86% for the second.

Compared with `O=C(CSc1nc2c(c(=O)n1-c1ccc(Cl)cc1)SCC2)NCC1CCCO1` (stereo not drawn), `O=C(CSc1nc2c(c(=O)n1-c1ccc(F)cc1)SCC2)NCC1CCCO1` (stereo not drawn) is higher in “hERG current change (%, negative = inhibition) at 10uM” value: -34.5% for the first, -2.45% for the second.

First: O=C(CSc1nc2c(c(=O)n1-c1ccc(Br)cc1)SCC2)NCC1CCCO1 (stereo not drawn)
Second: Cc1nnc(SCC(=O)NCC2CCCO2)n1-c1ccccc1 (stereo not drawn)
The “hERG current change (%, negative = inhibition) at 10uM” value of the first is lower: -60.9% for the first, -4.28% for the second.

Going from `CCOc1ccccc1CN1CCNC(=O)C1CC(=O)N(C)Cc1nonc1C` (stereo not drawn) to `COc1cccc(CC2(CO)CCCN(CC3=Cc4cc(OC)ccc4OC3)C2)c1` (stereo not drawn), the “hERG current change (%, negative = inhibition) at 10uM” value falls from 8.59% to -21.5%.
